Measured values reported in PubChem BioAssay (NCATS).
Records with an inconclusive call do not appear. Active and inactive are the calls of the source. The call rests on the fitted dose curve; in most records, active means well fitted curve in the direction sought with a large enough effect; inconclusive means small, poorly fitted or top-dose-only effect, or another doubt; inactive means no such curve, though single readings can be large; an effect the other way counts as inactive or inconclusive.

Experiments:
[1] = qHTS for compounds that reverse cellular toxicity of Amyloid beta (A-beta) peptide in yeast: LOPAC Validation Assay (AID 720559)
Method in brief: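 Medium dispensed, compounds pinned, A-beta yeast suspension added; plates held at 30 C for 48 hr; absorbance measured at 600 nm to gauge growth; values scaled between DMSO and FeCl3/clioquinol (equimolar) controls.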

[2] = qHTS for Activators of Parkin Expression: LOPAC Validation Assay (NLuc Reporter) (AID 720572)
Method in brief: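 Neuronal cells with a Parkin promoter-driven FLuc/NLuc coincidence reporter were treated 24 h at 37 C in 7-point dose response (LOPAC). NLuc luminescence read after FLuc; signals normalized to DMSO and positive control (100%).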

[3] = target: T1, Hexokinase-4 (Homo sapiens) + Glucokinase regulatory protein (Homo sapiens) (UniProt P35557+Q14397); test: qHTS assay for inhibitors of recombinant human GCK-GKRP interaction: ADP-Glo assay (AID 743206)
Method in brief: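 GST-GCK and FLAG-GKRP (15 nM each in the dispensed mix, with 2 uM S6P) react with 0.4 mM ATP and 5 mM glucose (final) in Hepes pH 7.6 for 60 min at room temperature. ADP is measured by ADP-Glo luminescence.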

[4] = target: T1, Hexokinase-4 (Homo sapiens) + Glucokinase regulatory protein (Homo sapiens); test: qHTS assay for inhibitors of recombinant human GCK-GKRP interaction: HTRF assay (AID 743207)
Method in brief: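 5 nM GST-GCK + 5 nM FLAG-GKRP + 2 uM S6P, pH 7.1 buffer (25 mM Hepes, 2 mM MgCl2, 25 mM KCl, 1 mM DTT, Tween/BSA); pin-transferred cpd; anti-FLAG XL665/anti-GST K; 60 min RT; HTRF.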

[5] = NS1 protein of Zika virus - qHTS assay to identify small molecule inhibitors in human HEK 293 cells (AID 1347053); further: series mostly up to about 46 µM; nearly all actives have a fitted effect of over 55% in size
Method in brief: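 HEK 293; 20 h pre-culture, 37 C/5% CO2; cpd 1 h pre-infection; ZIKV MR766, MOI = 0.5, 24 h, 37 C; TR-FRET NS1 readout (two anti-NS1 Abs); norm. to no-virus vs infected.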

[6] = target: Tyrosine-protein phosphatase non-receptor type substrate 1 (Homo sapiens) + Leukocyte surface antigen CD47 (Homo sapiens) (UniProt P78324+Q08722); test: CD47-SIRPalpha protein protein interaction - Alpha assay qHTS validation (AID 1347059);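 further: bead proximity luminescence from CD47 binding SIRPalpha after compound preincubation with SIRPalpha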
Method in brief: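 Biotinylated Avi-tagged SIRPalpha (25 nM) preincubated 30 min with compound, then His-tagged CD47 (12.5 nM) added 30 min; AlphaScreen with Ni-NTA acceptor and streptavidin donor beads. PBS pH 7.4, 0.05% IGEPAL, room temperature; 7-point titrations.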

[7] = target: Parathyroid hormone/parathyroid hormone-related peptide receptor (Homo sapiens) (UniProt Q03431); test: qHTS for PTHR1 Agonists: Optimization Screen against the NCGC LOPAC library (AID 1347079);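 further: GloSensor cAMP luminescence in HEK-293 GP2 cells expressing human PTHR1 with IBMX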
Method in brief: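 Compounds were tested across a qHTS titration. PTHR1-expressing GP2 cells report cAMP rises via GloSensor luminescence after 1 hr compound exposure at 37C with IBMX present.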

[8] = target: N-terminal Xaa-Pro-Lys N-methyltransferase 1 (Homo sapiens) (UniProt Q9BV86); test: qHTS Assay for Inhibitors of N-terminal methyltransferase 1 (NTMT1): LOPAC validation of the NTMT1 SAHH-coupled ThioGlo3 Assay (AID 1347143);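 further: SAH from peptide methylation measured as thiol fluorescence via SAHH coupling and ThioGlo3; potency means the concentration at half of the fitted maximal effect; nearly all actives have a fitted effect of over 70% in size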
Method in brief: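 Recombinant human NTMT1 (125nM) was pre-incubated 1 min at room temperature with compounds over a concentration range, then a mix of 100uM SAM, 10uM SAHH and 15uM ThioGlo3 (concentrations in added reagent) was added. ThioGlo3 fluorescence (ex 340/em 450nm) after 30 min was normalized to the initial reading.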

[9] = system: Zika virus NS2B-NS3 protease (unlinked); test: Optimization of GU AMC qHTS for Zika virus inhibitors: Unlinked NS2B-NS3 protease assay (AID 1347151); further: potency means the concentration at half of the fitted maximal effect; nearly all actives have a fitted effect of over 80% in size
Method in brief: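 Unlinked protease (25 nM final); buffer 10 mM Tris-HCl pH 8.0 + 0.01% Tween 20; AMC substrate; 15 min RT, dark; Δfluorescence normalized to no-inhibitor/no-enzyme controls; 4-parameter Hill fit.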

[10] = qHTS to identify inhibitors of the type 1 interferon - major histocompatibility complex class I in skeletal muscle: primary screen against the NCATS LOPAC collection (AID 1347405);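 further: lytic HiBiT luminescence reporting HLA-B protein level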
Method in brief: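 Immortalized human C25cl48 myoblasts with HiBiT knocked into endogenous HLA-B*08:01 were stimulated with 4.0 ng/ml IFN-beta and given compounds in a 7-point, 1:4.3 titration from 46 uM final; after 24 hrs, lytic HiBiT luminescence was read.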

[11] = Validation qHTS assay for inhibitors of Activation Induced Cytidine Deaminase (AID): UDG Counterscreen signal (AID 1347427)
Method in brief: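 Counterscreen read of UDG activity (2 U/mL, 4/3x) in the FRET deamination format with AID (1 uM, 4/3x), DJC20/DJC23 substrates (250 nM, 4x), 4 h at room temperature. NaOH stop, fluorescence at 560 ex/665 em.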

[12] = target: Single-stranded DNA cytosine deaminase (Homo sapiens) (UniProt Q9GZX7); test: Validation qHTS assay for inhibitors of Activation Induced Cytidine Deaminase (AID): AID signal (AID 1347429)
Method in brief: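 AID and UDG were combined and compounds added at final up to 114 uM, then DJC20/DJC23 FRET substrate was added for 4 hr at room temperature. NaOH was then added for 30 min before fluorescence was read at 540/590 nm.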

[13] = Primary qHTS for inhibitors of La Crosse Virus (LACV) - induced cell death in SH-SY5Y cells (AID 1508616);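 further: top concentration of the series differs between compounds; higher means more rescue of cells from virus-induced death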
Method in brief: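 Luminescent ATP readout (ATPLite 1step, 5 min room temperature) measured rescue from LACV-induced death after 6 days of infection at 0.01 MOI; normalized to infected DMSO wells and uninfected DMSO wells.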

[14] = target: Calcium and integrin-binding protein 1 (Homo sapiens) (UniProt Q99828); test: Validation qHTS for Identification of Calcium Integrin Binding protein 1 (CIB1) Competitor (AID 1508618)
Method in brief: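 In this qHTS validation, the LOPAC set (up to 114 uM) was tested for blocking CIB1 binding to a fluorescein-tagged alphaIIb peptide, with FP detection at 480/540 nm.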

[15] = Primary qHTS for small molecule stabilizers of the endoplasmic reticulum resident proteome: Secreted ER Calcium Modulated Protein (SERCaMP) assay (AID 1508630)
Method in brief: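 GLuc-SERCaMP-expressing SH-SY5Y cells, pretreated 16 h with compound, are challenged with thapsigargin to empty ER calcium stores; after 4 h, coelenterazine is added directly to the medium and luminescence is imaged.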

[16] = target: Rap guanine nucleotide exchange factor 3 (Homo sapiens) (UniProt O95398); test: Confirmatory qHTS for agonist of cAMP-regulated guanine nucleotide exchange factor 3 (EPAC1) (AID 1645881);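 further: EPAC1 catalysed release of BODIPY-GDP from Rap1B seen as fluorescence loss; nearly all actives have a fitted effect of over 75% in size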
[17] = target: Rap guanine nucleotide exchange factor 4 (Homo sapiens) (UniProt Q8WZA2); test: Confirmatory qHTS for agonist of cAMP-regulated guanine nucleotide exchange factor 4 (EPAC2) (AID 1645884);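 further: nucleotide exchange releases bodipy-GDP from Rap1 and this lowers its fluorescence; nearly all actives have a fitted effect of over 65% in size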
[18] = target: Rap guanine nucleotide exchange factor 4 (Homo sapiens) (UniProt Q8WZA2); test: Confirmatory qHTS for antagonist of cAMP-regulated guanine nucleotide exchange factor 4 (EPAC2) (AID 1645885); further: nearly all actives have a fitted effect of over 25% in size
[19] = target: Metallo-beta-lactamase type 2 (Klebsiella pneumoniae) (UniProt C7C422); test: qHTS to identify inhibitors of the New Delhi Metallo-beta-lactamase (NDM): assay validation screen against the NCATS LOPAC Collection (AID 1794843);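 further: nitrocefin turnover by NDM-1 measured as 485 nm absorbance at plateau; series mostly up to about 38 µM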
Method in brief: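 Nitrocefin hydrolysis (50 uM substrate stock) by NDM-1, 2 nM final, was followed by 485 nm absorbance after compound preincubation; buffer was 50 mM HEPES pH 7.0, 1 uM ZnSO4, 0.01% Tween20.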

[20] = target: Glutathione peroxidase 1 (Homo sapiens) (UniProt P07203); test: Primary qHTS Assay for Inhibitors of Recombinant Selenoprotein Glutathione Peroxidase 1 (GPX1) (AID 1845191); further: nearly all actives have a fitted effect of over 65% in size
Method in brief: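 GR-coupled assay: compounds preincubated 30 min at room temperature with GPX1, then reaction started with CHP; final 10 nM GPX1, 1 mM GSH, 0.5 mM CHP, 0.5 mM NADPH, 100 nM GR, 0.01% BSA, pH 7.5 Tris buffer. NADPH fluorescence (340/450 nm) read at 0 and 15 min.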

[21] = target: Phospholipid hydroperoxide glutathione peroxidase GPX4 (Homo sapiens) (UniProt P36969); test: Primary qHTS Assay for Inhibitors of Recombinant Selenoprotein Glutathione Peroxidase 4 (GPX4) (AID 1845192); conditions: outcome: dose series up to 50 µM unless noted; further: series mostly up to about 50 µM; nearly all actives have a fitted effect of over 65% in size
Method in brief: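 GR-coupled assay: recombinant GPX4 preincubated 30 min with compound at room temperature; final 200 nM GPX4, 1 mM GSH, 0.5 mM cumene hydroperoxide, 0.5 mM NADPH, 100 nM GR, 0.01% BSA, pH 7.5 Tris. NADPH fluorescence (340/450 nm) read at 0 and 15 min.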

Measured: Potency

T1 sequence (P35557 whole entry, looked up): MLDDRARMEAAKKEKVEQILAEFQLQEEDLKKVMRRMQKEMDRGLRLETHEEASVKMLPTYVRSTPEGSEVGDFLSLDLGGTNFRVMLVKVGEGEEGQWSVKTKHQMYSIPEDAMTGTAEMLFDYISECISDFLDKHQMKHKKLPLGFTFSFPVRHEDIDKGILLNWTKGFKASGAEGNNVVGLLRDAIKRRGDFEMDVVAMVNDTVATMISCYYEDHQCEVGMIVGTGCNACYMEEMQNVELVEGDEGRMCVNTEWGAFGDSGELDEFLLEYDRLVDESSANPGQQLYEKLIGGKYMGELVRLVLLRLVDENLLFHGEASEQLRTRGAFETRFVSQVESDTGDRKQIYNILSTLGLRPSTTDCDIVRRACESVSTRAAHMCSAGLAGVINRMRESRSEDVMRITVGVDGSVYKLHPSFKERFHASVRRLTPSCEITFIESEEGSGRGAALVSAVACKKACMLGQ
T1 sequence (Q14397 whole entry, looked up): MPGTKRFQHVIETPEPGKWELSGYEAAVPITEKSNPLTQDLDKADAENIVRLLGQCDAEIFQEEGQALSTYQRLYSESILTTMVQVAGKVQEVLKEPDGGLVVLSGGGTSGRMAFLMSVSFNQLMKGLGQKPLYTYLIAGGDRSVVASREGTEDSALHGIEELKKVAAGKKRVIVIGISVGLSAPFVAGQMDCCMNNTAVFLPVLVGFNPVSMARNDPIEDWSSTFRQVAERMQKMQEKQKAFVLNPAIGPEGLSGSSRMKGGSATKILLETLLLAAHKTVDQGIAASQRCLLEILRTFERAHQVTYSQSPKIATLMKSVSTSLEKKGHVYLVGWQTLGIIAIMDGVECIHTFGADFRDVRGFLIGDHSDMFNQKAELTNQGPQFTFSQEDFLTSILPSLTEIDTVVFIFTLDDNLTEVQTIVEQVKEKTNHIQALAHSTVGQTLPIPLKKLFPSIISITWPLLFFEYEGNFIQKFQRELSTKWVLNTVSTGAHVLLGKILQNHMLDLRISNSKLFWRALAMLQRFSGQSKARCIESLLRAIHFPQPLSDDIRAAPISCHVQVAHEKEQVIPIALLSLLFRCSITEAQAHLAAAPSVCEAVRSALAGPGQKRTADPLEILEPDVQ
Sequence of Rap guanine nucleotide exchange factor 4 (Homo sapiens) (Q8WZA2 whole entry, looked up): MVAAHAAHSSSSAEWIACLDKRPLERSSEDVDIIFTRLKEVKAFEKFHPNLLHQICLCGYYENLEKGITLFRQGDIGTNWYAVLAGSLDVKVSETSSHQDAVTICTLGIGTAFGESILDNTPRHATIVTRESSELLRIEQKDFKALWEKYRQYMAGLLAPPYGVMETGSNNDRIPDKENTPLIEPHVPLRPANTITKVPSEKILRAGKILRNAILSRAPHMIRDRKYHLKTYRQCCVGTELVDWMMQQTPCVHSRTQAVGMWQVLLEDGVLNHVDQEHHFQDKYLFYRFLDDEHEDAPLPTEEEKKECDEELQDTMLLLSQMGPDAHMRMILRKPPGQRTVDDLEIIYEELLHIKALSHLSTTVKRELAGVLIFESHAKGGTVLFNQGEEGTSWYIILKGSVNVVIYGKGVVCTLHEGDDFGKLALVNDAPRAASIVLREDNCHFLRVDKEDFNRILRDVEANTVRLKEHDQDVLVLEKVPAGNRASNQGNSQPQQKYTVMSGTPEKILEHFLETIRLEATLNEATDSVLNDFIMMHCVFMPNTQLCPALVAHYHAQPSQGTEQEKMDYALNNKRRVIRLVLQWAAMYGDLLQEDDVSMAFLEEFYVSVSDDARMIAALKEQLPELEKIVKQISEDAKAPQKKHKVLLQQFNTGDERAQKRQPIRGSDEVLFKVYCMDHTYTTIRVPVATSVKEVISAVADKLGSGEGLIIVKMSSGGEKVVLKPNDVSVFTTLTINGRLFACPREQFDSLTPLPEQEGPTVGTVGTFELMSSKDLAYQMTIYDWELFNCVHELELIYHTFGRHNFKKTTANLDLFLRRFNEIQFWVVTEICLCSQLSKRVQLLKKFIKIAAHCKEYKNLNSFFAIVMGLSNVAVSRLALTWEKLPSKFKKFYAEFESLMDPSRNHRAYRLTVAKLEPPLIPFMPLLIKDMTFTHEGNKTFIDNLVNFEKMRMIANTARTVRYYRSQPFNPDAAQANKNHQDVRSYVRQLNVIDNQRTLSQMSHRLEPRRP
Sequence of Metallo-beta-lactamase type 2 (Klebsiella pneumoniae) (C7C422 whole entry, looked up): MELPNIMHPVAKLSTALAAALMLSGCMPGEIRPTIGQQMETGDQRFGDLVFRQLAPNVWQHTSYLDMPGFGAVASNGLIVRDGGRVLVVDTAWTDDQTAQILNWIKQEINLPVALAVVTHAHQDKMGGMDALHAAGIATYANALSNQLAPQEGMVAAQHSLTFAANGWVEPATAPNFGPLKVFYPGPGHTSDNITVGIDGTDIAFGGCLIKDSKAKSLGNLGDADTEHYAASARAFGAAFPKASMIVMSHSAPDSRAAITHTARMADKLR
Sequence of N-terminal Xaa-Pro-Lys N-methyltransferase 1 (Homo sapiens) (Q9BV86 whole entry, looked up): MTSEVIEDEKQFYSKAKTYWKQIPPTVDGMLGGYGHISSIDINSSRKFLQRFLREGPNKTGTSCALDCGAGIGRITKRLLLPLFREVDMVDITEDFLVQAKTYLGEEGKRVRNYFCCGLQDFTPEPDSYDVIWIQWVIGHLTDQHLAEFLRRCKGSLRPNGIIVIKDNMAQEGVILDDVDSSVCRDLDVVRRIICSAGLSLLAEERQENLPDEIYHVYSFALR
Sequence of Phospholipid hydroperoxide glutathione peroxidase GPX4 (Homo sapiens) (P36969 whole entry, looked up): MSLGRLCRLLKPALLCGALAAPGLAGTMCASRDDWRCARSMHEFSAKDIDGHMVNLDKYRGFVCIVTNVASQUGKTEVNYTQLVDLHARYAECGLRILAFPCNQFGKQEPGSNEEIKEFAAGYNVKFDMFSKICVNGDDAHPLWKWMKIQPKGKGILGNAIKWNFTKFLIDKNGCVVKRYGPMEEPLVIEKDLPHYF
Sequence of Calcium and integrin-binding protein 1 (Homo sapiens) (Q99828 whole entry, looked up): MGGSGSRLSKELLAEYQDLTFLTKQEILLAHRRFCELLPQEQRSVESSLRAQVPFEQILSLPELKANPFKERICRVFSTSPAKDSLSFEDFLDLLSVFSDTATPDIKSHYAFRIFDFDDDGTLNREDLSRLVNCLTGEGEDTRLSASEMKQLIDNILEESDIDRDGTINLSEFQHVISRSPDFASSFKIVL
Sequence of Parathyroid hormone/parathyroid hormone-related peptide receptor (Homo sapiens) (Q03431 whole entry, looked up): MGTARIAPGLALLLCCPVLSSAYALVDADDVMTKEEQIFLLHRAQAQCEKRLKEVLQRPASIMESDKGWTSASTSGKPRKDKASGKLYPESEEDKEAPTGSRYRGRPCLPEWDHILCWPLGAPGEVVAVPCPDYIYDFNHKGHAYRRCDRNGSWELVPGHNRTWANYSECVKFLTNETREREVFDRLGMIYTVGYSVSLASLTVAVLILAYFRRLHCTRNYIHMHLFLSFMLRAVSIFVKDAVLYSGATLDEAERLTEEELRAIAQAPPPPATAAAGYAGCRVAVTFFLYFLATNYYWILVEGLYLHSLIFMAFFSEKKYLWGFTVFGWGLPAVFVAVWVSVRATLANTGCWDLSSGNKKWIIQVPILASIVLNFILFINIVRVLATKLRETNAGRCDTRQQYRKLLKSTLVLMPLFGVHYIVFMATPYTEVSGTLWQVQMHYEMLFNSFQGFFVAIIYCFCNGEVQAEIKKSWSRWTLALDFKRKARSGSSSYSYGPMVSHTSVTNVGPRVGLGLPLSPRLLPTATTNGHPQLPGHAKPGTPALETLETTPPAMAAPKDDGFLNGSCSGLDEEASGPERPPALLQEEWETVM
Sequence of Rap guanine nucleotide exchange factor 3 (Homo sapiens) (O95398 whole entry, looked up): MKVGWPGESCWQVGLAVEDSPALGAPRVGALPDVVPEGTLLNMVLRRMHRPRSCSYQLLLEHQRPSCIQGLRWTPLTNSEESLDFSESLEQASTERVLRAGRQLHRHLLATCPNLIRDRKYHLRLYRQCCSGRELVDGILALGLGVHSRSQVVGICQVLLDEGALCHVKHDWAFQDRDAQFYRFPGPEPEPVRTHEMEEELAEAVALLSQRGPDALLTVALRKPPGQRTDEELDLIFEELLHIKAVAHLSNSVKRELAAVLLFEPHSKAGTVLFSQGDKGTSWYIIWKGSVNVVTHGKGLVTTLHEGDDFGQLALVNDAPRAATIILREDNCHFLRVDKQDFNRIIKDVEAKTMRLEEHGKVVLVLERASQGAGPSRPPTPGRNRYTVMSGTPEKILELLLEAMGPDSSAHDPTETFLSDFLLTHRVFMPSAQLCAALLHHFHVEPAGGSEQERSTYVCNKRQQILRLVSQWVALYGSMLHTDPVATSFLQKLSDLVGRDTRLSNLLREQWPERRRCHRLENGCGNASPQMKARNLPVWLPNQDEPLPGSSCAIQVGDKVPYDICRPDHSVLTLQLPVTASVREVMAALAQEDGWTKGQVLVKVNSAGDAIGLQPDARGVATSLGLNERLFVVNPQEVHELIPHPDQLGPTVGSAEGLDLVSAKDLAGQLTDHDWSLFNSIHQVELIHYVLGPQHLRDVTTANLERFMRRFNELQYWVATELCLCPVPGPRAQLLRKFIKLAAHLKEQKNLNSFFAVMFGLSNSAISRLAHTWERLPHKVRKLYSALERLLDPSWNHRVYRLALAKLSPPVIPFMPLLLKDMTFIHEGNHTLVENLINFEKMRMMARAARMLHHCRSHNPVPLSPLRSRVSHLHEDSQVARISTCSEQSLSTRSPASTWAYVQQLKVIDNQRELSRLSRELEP
Sequence of Single-stranded DNA cytosine deaminase (Homo sapiens) (Q9GZX7 whole entry, looked up): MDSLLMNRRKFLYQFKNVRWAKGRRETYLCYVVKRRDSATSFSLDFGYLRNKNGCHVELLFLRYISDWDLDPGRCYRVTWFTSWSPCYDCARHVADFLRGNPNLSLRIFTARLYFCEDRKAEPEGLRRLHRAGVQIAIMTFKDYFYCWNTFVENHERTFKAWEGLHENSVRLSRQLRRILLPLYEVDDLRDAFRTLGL
Sequence of Glutathione peroxidase 1 (Homo sapiens) (P07203 whole entry, looked up): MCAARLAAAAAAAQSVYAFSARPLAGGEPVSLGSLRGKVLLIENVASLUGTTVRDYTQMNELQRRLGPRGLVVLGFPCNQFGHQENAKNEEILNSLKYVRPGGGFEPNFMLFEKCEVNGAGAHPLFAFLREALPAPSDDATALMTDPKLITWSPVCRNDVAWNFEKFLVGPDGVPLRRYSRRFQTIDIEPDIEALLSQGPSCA

N#C/C(=C\c1ccc(O)c(O)c1)C(=O)Nc1ccccc1
active: [8] 39.8 µM | [9] 3.36 µM
inactive: all other assays above
